This note sets out measurements from publication PMC7862700, “An all-to-all approach to the identification of sequence-specific readers for epigenetic DNA modifications on cytosine”.

Common to all, as to test: DAPPL (digital affinity profiling via proximity ligation, sequencing); 10 mM Tris-HCl pH 7.5, 50 mM NaCl, 1 mM DTT, 4% glycerol, room temperature, 30 min; GST-TFs on glutathione beads, 16-mer random dsDNA library, 0.1% formaldehyde crosslink after washing; high values mean tight binding
One experiment has as its target T1, FLI1 (Homo sapiens, UniProt Q01543 1-452).
T1 sequence: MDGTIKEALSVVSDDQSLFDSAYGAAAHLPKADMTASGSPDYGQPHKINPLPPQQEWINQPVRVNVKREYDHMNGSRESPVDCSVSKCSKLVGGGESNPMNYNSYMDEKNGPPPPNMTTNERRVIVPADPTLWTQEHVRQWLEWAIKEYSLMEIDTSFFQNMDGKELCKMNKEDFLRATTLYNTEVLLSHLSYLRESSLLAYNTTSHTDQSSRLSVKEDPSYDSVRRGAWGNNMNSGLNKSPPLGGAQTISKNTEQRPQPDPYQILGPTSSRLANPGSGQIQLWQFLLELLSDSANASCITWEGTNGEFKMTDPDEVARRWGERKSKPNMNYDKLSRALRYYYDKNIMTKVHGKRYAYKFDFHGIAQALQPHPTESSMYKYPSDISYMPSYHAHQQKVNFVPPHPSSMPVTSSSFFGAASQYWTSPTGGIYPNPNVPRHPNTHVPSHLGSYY
Particulars: protein: recombinant; tags: N-terminal GST; dsDNA, one strand shown. The method, boiled down:
(§1)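 In yeast, human transcription factors were expressed with a GST fusion, then pulled down on glutathione beads and given DNA barcodes. Pooled with a tag-only sample, they were exposed to 200 nmole of a 16-mer random double-stranded DNA library (Tris/NaCl/DTT/glycerol buffer, room temperature, 30 min), washed, crosslinked with 0.1% formaldehyde, proximity-ligated using BsaI/T4 ligase for 1 h at 37 °C, PCR-amplified and read on an Illumina NextSeq500. Each hexamer's frequency of reads for a factor, divided by the matching frequency for the tag-only sample, gives the binding signal.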

In a further experiment the target is T2, ELK1 (Homo sapiens, UniProt P19419 1-428).
T2 sequence: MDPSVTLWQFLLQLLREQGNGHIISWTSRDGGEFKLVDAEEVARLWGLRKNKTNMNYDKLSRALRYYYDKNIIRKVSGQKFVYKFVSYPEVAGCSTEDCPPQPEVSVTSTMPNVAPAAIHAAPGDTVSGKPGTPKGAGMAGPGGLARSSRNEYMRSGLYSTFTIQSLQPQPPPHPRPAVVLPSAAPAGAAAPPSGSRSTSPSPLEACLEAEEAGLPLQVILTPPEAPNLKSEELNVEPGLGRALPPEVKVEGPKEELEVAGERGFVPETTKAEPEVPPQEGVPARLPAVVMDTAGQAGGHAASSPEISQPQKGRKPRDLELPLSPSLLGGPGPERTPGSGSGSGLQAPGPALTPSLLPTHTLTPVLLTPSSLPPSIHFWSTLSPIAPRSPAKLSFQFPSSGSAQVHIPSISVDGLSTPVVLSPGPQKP
Particulars: protein: recombinant; tags: N-terminal GST; dsDNA, one strand shown. The method, boiled down: as §1

The target of a further experiment is T3, GABPA (Homo sapiens, UniProt Q06546 1-454).
T3 sequence: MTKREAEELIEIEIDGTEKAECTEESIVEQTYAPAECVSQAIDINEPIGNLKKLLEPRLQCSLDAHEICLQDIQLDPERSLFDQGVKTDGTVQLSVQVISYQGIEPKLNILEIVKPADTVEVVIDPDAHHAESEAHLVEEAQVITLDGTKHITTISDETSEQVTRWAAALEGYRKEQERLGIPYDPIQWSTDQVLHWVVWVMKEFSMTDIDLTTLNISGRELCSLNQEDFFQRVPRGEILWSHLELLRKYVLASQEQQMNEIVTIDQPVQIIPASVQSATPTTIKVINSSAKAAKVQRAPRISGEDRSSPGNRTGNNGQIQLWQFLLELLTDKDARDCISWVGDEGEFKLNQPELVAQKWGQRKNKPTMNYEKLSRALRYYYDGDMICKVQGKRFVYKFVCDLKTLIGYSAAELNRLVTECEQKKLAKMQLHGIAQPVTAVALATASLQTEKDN
Particulars: protein: recombinant; tags: N-terminal GST; dsDNA, one strand shown. The method, boiled down:
as §1

The target of a further experiment is T4, ERG (Homo sapiens, UniProt P11308 1-479).
T4 sequence: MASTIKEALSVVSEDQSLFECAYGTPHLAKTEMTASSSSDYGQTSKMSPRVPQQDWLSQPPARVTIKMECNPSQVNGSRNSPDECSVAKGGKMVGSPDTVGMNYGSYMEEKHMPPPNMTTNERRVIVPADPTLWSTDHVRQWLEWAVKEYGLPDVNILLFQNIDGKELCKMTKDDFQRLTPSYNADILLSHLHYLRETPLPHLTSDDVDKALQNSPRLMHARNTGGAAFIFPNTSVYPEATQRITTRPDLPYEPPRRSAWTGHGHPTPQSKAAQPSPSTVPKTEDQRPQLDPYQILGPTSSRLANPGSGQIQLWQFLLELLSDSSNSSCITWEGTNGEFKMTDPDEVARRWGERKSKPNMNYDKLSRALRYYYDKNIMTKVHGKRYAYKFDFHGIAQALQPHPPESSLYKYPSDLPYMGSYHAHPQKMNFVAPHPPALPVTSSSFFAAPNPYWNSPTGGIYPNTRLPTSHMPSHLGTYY
Particulars: protein: recombinant; tags: N-terminal GST; dsDNA, one strand shown. Summed up:
as §1

In a further experiment the target is ELF1 (Homo sapiens, UniProt P32519 1-619). Particulars: protein: recombinant; tags: N-terminal GST; dsDNA, one strand shown. Summed up:
as §1

Another experiment deals with T5, EHF (Homo sapiens, UniProt Q9NZC4 1-300).
T5 sequence: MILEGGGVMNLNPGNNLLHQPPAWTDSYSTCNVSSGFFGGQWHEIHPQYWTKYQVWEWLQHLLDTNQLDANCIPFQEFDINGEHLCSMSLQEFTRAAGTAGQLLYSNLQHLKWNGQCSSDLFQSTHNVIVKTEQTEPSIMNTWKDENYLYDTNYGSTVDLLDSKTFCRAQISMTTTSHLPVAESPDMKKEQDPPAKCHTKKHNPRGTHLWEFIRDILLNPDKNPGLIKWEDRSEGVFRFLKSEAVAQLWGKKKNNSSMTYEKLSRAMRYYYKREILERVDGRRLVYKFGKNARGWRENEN
The conditions noted are these: protein: recombinant; tags: N-terminal GST; dsDNA, one strand shown. Summed up: as §1

For a further experiment, the target named is SPI1 (Homo sapiens, UniProt P17947 1-270). The conditions noted are these: protein: recombinant; tags: N-terminal GST; dsDNA, one strand shown. Summed up:
as §1

A further experiment concerns the target SPIB (Homo sapiens, UniProt Q01892 1-262). The conditions noted are these: protein: recombinant; tags: N-terminal GST; dsDNA, one strand shown. The method, boiled down: as §1
For another experiment, the target named is T6, ELK3 (Homo sapiens, UniProt P41970 1-407).
T6 sequence: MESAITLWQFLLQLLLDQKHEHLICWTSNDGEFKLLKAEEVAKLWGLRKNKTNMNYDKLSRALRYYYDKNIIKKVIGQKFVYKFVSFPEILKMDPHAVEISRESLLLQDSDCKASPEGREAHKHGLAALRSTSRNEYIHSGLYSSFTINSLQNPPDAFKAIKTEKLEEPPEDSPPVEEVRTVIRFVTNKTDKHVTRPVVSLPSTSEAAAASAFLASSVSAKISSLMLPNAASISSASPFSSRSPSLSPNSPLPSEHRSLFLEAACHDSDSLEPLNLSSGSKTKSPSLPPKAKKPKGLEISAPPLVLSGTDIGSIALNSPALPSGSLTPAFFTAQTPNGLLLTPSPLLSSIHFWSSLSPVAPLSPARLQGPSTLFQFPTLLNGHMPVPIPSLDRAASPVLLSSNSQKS
Particulars: protein: recombinant; tags: N-terminal GST; dsDNA, one strand shown. Summed up: as §1

A further experiment concerns the target T7, FEV (Homo sapiens, UniProt Q99581 1-238).
T7 sequence: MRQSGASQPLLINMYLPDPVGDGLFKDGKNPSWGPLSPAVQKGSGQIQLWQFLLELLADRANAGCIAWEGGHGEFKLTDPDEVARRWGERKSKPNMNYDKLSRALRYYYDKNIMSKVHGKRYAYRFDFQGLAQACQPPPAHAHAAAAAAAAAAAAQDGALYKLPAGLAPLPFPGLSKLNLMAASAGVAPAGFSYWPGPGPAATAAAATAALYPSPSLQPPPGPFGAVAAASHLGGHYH
Particulars: protein: recombinant; tags: N-terminal GST; dsDNA, one strand shown. Summed up: as §1

For another experiment, the target named is ETV5 (Homo sapiens, UniProt P41161 1-510). Particulars: protein: recombinant; tags: N-terminal GST; dsDNA, one strand shown. Summed up: as §1
Chain of ETV5 (P41161 whole entry): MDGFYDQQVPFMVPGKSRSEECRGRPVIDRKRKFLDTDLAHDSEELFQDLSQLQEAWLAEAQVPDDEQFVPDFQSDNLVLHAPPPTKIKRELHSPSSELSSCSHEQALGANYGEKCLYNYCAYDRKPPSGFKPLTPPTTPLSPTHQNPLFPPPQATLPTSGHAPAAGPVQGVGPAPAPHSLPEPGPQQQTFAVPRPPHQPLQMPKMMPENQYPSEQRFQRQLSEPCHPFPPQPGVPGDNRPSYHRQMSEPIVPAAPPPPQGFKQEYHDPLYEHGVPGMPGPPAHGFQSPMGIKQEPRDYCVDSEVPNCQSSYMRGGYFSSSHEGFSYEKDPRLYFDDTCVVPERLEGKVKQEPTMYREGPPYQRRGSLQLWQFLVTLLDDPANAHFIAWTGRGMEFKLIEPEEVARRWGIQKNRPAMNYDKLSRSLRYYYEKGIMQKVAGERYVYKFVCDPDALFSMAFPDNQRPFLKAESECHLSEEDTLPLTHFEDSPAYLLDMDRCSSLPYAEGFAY
A further experiment has as its target HSF1 (Homo sapiens, UniProt Q00613 1-529). Particulars: protein: recombinant; tags: N-terminal GST; chain copies: 3; dsDNA, one strand shown. Summed up:
as §1

The next experiment has as its target T8, SPIC (Homo sapiens, UniProt Q8N5J4 1-248).
T8 sequence: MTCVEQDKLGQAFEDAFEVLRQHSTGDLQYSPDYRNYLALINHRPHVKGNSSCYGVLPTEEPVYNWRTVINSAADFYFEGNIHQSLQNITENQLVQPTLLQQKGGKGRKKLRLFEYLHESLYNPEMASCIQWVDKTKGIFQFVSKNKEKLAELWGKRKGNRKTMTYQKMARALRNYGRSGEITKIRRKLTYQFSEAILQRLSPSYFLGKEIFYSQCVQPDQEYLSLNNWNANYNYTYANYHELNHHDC
Particulars: protein: recombinant; tags: N-terminal GST; dsDNA, one strand shown. Summed up:
as §1

Another experiment addresses ELF4 (Homo sapiens, UniProt Q99607 1-663). Particulars: protein: recombinant; tags: N-terminal GST; dsDNA, one strand shown. The method, boiled down: as §1
Another experiment addresses T9, ELK4 (Homo sapiens, UniProt P28324-2 1-405).
T9 sequence: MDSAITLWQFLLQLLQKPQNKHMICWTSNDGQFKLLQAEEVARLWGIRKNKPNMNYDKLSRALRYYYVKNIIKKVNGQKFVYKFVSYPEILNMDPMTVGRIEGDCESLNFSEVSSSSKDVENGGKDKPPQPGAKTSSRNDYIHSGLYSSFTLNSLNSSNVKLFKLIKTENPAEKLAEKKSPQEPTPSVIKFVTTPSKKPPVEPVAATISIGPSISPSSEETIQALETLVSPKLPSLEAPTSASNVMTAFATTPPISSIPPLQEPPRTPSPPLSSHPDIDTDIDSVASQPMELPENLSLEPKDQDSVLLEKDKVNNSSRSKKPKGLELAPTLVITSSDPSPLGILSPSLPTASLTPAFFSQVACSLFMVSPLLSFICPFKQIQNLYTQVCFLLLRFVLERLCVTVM
Particulars: protein: recombinant; tags: N-terminal GST; dsDNA, one strand shown. The method, boiled down:
as §1

In a further experiment the target is T10, ETV2 (Homo sapiens, UniProt O00321 1-342).
T10 sequence: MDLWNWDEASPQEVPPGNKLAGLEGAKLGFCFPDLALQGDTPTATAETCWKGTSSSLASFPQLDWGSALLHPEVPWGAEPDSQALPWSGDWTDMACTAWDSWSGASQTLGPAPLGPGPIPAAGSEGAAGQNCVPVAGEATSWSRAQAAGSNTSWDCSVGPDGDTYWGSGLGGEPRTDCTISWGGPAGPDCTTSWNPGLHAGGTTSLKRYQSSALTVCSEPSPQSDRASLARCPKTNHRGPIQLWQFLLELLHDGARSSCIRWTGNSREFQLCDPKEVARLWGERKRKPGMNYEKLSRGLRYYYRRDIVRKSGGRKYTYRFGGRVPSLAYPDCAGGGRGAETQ
The conditions noted are these: protein: recombinant; tags: N-terminal GST; dsDNA, one strand shown. Summed up: as §1

In a further experiment the target is T11, ELF3 (Homo sapiens, UniProt P78545 1-371).
T11 sequence: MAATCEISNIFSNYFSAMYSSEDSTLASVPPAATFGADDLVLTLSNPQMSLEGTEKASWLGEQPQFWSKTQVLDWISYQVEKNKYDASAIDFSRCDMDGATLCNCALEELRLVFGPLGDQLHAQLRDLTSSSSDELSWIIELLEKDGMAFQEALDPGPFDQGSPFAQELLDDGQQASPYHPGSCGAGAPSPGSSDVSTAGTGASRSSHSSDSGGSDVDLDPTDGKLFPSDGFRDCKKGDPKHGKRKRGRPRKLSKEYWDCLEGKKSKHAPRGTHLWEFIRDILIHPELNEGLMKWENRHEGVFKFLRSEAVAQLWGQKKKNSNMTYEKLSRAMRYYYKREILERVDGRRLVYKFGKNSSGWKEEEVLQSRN
Particulars: protein: recombinant; tags: N-terminal GST; dsDNA, one strand shown. Summed up:
as §1

The next experiment has as its target CRX (Homo sapiens, UniProt O43186 1-299). Particulars: protein: recombinant; tags: N-terminal GST; dsDNA, one strand shown. Summed up: as §1
Another experiment addresses ETV1 (Homo sapiens, UniProt P50549 1-477). The conditions noted are these: protein: recombinant; tags: N-terminal GST; dsDNA, one strand shown. Summed up: as §1

Chain of ELF1 (P32519 whole entry): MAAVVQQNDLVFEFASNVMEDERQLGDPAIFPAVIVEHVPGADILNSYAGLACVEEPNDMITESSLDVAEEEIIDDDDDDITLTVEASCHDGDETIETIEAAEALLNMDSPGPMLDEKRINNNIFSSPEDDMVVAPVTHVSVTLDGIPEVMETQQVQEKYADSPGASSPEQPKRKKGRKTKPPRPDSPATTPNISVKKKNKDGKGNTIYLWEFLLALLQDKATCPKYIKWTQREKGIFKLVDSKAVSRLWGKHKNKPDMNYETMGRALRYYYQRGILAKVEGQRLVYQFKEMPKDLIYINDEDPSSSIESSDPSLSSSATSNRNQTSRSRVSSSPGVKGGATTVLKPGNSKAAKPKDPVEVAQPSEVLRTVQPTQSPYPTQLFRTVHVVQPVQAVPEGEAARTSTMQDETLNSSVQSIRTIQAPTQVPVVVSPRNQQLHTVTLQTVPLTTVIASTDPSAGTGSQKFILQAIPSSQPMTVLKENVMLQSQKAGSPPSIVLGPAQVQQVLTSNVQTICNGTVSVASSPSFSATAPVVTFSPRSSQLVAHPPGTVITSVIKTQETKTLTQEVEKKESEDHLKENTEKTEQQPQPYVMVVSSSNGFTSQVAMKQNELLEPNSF
Chain of CRX (O43186 whole entry): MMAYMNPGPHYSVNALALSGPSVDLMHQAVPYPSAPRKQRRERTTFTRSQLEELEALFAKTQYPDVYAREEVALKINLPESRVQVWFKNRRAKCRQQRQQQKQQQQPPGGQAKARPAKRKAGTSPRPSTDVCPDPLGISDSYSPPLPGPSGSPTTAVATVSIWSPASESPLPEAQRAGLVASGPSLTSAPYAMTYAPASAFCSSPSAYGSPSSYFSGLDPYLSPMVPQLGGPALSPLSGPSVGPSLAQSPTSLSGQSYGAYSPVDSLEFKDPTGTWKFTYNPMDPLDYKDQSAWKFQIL
Chain of ETV1 (P50549 whole entry): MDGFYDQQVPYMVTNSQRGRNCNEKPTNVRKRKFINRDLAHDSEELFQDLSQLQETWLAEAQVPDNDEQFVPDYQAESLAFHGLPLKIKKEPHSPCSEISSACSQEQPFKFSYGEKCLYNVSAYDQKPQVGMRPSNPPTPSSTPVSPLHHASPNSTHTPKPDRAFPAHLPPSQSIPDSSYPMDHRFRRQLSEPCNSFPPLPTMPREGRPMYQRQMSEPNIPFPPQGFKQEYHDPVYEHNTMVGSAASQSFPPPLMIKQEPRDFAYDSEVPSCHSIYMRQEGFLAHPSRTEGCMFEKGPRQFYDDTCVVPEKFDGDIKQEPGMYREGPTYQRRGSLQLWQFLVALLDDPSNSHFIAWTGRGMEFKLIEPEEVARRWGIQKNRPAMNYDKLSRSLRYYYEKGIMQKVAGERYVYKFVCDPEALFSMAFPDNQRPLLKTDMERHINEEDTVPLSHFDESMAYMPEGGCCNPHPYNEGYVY
Chain of HSF1 (Q00613 whole entry): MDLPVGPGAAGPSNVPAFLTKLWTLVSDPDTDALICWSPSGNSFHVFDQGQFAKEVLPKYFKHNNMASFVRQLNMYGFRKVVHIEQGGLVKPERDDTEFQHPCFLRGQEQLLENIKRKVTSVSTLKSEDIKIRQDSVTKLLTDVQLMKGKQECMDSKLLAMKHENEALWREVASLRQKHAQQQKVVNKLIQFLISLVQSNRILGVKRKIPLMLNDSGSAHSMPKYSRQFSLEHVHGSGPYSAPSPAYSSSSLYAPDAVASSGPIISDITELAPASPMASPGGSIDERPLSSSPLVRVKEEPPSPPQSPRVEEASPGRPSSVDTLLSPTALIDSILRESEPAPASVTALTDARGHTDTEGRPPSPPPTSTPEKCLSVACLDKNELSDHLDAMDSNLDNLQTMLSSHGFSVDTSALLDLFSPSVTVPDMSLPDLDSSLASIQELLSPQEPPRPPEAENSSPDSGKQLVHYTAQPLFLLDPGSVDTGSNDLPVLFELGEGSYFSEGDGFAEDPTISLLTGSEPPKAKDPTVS
Chain of SPIB (Q01892 whole entry): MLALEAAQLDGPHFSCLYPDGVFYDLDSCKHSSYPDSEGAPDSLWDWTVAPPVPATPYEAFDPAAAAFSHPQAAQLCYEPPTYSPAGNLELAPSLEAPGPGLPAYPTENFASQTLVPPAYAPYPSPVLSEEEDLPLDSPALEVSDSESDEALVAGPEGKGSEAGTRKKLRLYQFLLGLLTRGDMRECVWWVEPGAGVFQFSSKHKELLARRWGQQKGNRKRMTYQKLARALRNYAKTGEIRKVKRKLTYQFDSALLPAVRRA
Chain of ELF4 (Q99607 whole entry): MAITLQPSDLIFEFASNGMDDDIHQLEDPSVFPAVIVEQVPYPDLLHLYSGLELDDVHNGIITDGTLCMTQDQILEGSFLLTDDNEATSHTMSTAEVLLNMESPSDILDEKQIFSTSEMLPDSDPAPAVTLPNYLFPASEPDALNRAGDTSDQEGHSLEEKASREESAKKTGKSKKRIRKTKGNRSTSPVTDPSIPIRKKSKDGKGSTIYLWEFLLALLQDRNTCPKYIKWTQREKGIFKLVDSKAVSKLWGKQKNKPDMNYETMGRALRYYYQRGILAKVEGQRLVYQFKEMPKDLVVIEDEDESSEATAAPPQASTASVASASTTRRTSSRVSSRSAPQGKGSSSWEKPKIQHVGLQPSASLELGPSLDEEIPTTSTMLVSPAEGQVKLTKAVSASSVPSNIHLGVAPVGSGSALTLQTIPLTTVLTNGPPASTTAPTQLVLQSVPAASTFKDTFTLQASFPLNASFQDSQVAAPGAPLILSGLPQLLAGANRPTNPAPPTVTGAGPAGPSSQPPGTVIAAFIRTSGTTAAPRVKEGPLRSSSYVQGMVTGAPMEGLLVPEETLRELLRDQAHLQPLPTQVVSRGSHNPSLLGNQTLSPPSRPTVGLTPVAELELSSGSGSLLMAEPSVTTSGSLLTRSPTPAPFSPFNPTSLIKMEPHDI

With CCCTCC, the binding signal with FLI1 was 1.37 fold enrichment (6-mer frequency, TF over GST control); with ELK1, 1.54 fold enrichment (6-mer frequency, TF over GST control); in the experiment with GABPA, 1.5 fold enrichment (6-mer frequency, TF over GST control); with ERG it was 1.41 fold enrichment (6-mer frequency, TF over GST control); with ELF1, 1.49 fold enrichment (6-mer frequency, TF over GST control); with EHF, 1.37 fold enrichment (6-mer frequency, TF over GST control). Besides, the binding signal in the experiment with SPI1 was 1.35 fold enrichment (6-mer frequency, TF over GST control); with SPIB, 1.39 fold enrichment (6-mer frequency, TF over GST control); with ELK3 it was 1.37 fold enrichment (6-mer frequency, TF over GST control); in the experiment with FEV it was 1.51 fold enrichment (6-mer frequency, TF over GST control); in the experiment with ETV5, 1.48 fold enrichment (6-mer frequency, TF over GST control); with HSF1 it was 1.22 fold enrichment (6-mer frequency, TF over GST control). For the same sequence, the binding signal was 1.73 fold enrichment (6-mer frequency, TF over GST control) with SPIC; 1.58 fold enrichment (6-mer frequency, TF over GST control) in the experiment with ELF4; 1.38 fold enrichment (6-mer frequency, TF over GST control) with ELK4; 1.32 fold enrichment (6-mer frequency, TF over GST control) with ETV2; 1.27 fold enrichment (6-mer frequency, TF over GST control) with ELF3; 1.19 fold enrichment (6-mer frequency, TF over GST control) with CRX. For the same sequence, the binding signal with ETV1 is 1.45 fold enrichment (6-mer frequency, TF over GST control).
